# Where “and” joins values, the source holds several entries; their conditions need not be identical. Equal entries are not always repeated. Results filed as inconclusive are left out. The source holds several records for some structures; these can differ, active in one and inactive in another. Values without a mark were called inactive. Calls of active or inactive are those of the source. The call rests on the fitted dose curve; in most records, active means well fitted inhibition curve with a large enough effect; inconclusive means small, poorly fitted or top-dose-only effect; inactive means flat fitted curve, though single readings scatter.
# Assays:
# Test in all cases: Cytotoxic Profiling of Annotated Libraries Using Quantitative High-Throughput Screening (AID 1296008); further: nearly all actives have a fitted effect of over 60% in size
# Conditions in all cases: Five cell lines viability, CellTiter-Glo ATP luminescence, 48-72 h; max response: active compounds read low
# CRL-7250 = system: CRL-7250
# Procedure, shortened: (§1)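 Cells exposed to compounds for 48 or 72 hr at 37 degrees Celsius. Viability read as ATP-coupled luminescence with CellTiter-Glo after 10 min at room temperature.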
# HEK293 = system: HEK293
# Procedure, shortened: as §1
# HaCat = system: HaCat
# Procedure, shortened: as §1
# On the % scale 0 is the no-effect control and ±100 the full control effect; potency means the concentration at half of the fitted maximal effect.
compound,measurement,setting,value
CCCCCCCCCCCCCC(=O)N[C@H](CO)[C@H](O)c1ccc([N+](=O)[O-])cc1,Potency,CRL-7250,9350 nM (active)
same,Potency,HEK293,5.26 µM (active)
CC1=C(C(=O)Nc2cc3cn[nH]c3cc2F)C(c2ccc(C(F)(F)F)cc2)CC(=O)N1 (stereo unspecified),max response,CRL-7250,1.25%
same,outcome,CRL-7250,inactive
same,outcome,HEK293,inactive
same,max response,HaCat,3.22%
same,outcome,HaCat,inactive
Cc1cnc(-c2cc(N3CCN(C(=O)CCS(C)(=O)=O)CC3)ncc2Cl)c(C)c1,max response,CRL-7250,2.67%
same,outcome,CRL-7250,inactive
same,outcome,HaCat,inactive
CCN1C[C@H](C)n2c(c(O)c3c(=O)n(Cc4ccc(F)c(Cl)c4)nc(C(=O)NC)c32)C1=O,max response,CRL-7250,-6.85%
same,outcome,CRL-7250,inactive
same,max response,HEK293,1.12%
same,outcome,HEK293,inactive
same,max response,HaCat,-5.77% and -3.93%
Cc1ccccc1C(C(=O)NC1CCCCC1)N(C(=O)CNc1ccc(C#N)cc1)c1cccc(F)c1 (stereo unspecified),max response,CRL-7250,4.34%
same,outcome,CRL-7250,inactive
same,max response,HEK293,-1.85%
same,outcome,HEK293,inactive
same,max response,HaCat,-5.11%
same,outcome,HaCat,inactive
C[C@H](c1ccc(F)cc1CCCC(=O)O)N(c1cc(F)ccc1F)S(=O)(=O)c1ccc(Cl)cc1,max response,CRL-7250,-0.7% and -8.45%
same,max response,HEK293,-10.5%
same,outcome,HEK293,inactive
same,outcome,HaCat,inactive
CC(C)(C)c1[nH]cnc1C=c1[nH]c(=O)c(=Cc2ccccc2)[nH]c1=O,Potency,CRL-7250,3.8 nM (active)
c1cc(OCCN2CCCCC2)cc(-c2n[nH]c3ccc(-c4ncn[nH]4)cc23)c1,max response,CRL-7250,-3.49%
same,outcome,CRL-7250,inactive
same,outcome,HaCat,inactive
CN1CC(=O)NC1=NC(=O)Nc1cccc(Cl)c1,max response,CRL-7250,-9.31%
same,max response,HEK293,-3.54%
Cc1ccc(C(=O)N(CCCN)[C@@H](c2oc3cc(Cl)ccc3c(=O)c2Cc2ccccc2)C(C)C)cc1,max response,CRL-7250,-26.7%
same,Potency,HEK293,0.0662 µM (active)
Cn1cnc(-c2cc3nccc(Oc4ccc(NC(=S)NC(=O)Cc5ccccc5)cc4F)c3s2)c1,Potency,CRL-7250,26400 nM (active)
same,Potency,HEK293,23.5 µM (active)
COC(=O)Nc1ccc(-c2nc(N3CCOCC3)c3cnn(C4CCN(C(=O)OC)CC4)c3n2)cc1,Potency,CRL-7250,332 nM (active)
same,Potency,HEK293,1.66 µM (active)
C#CCN(C)CC1=Cc2ccccc2Oc2ccccc21,max response,CRL-7250,-16.4%
CN(C)CCN(C)C(=O)c1ccc(NC(=O)Nc2ccc(-c3nc(N4CCOCC4)c4ccn(CC(F)(F)F)c4n3)cc2)cc1,Potency,CRL-7250,66.2 nM (active)
same,max response,HEK293,-108%
CC(C)n1c(C=C[C@H](O)C[C@H](O)CC(=O)O)c(-c2ccc(F)cc2)c2ccccc21,Potency,CRL-7250,2640 nM (active)
same,Potency,HEK293,14.8 µM (active)
CNC(=O)c1c(-c2ccc(F)cc2)oc2cc(N(CCO)S(C)(=O)=O)c(C3CC3)cc12,Potency,CRL-7250,11800 nM (active)
same,max response,CRL-7250,-2.04%
c1ccc(CNc2nc(N3CCOc4ccccc43)nc3c2CCCC3)cc1,max response,CRL-7250,3.99%
same,outcome,CRL-7250,inactive
same,max response,HaCat,-18.6% and -15.3%
COc1nccc(-c2c(-c3ccc(F)cc3)ncn2C2CCNCC2)n1,max response,CRL-7250,-23.7% and 3.35%
same,Potency,HEK293,3.32 µM (active)
same,max response,HEK293,-20%
same,max response,HaCat,-7.28% and 1.1%
CCCC1OC2C[C@@H]3[C@H]4CCC5=CC(=O)C=C[C@]5(C)[C@H]4C(O)C[C@]3(C)[C@]2(C(=O)CO)O1 (stereo partly specified),max response,CRL-7250,-14.4%
CN(C(Cc1ccc(OS(=O)(=O)c2cccc3cnccc23)cc1)C(=O)N1CCN(c2ccccc2)CC1)S(=O)(=O)c1cccc2cnccc12 (stereo unspecified),max response,CRL-7250,0.636%
COC(=O)N1CCN(Cc2cccc(NC(=O)Nc3ccc(C)nc3)c2F)CC1,max response,CRL-7250,-17.2%
same,outcome,CRL-7250,inactive
same,max response,HaCat,3.64% and 2.27%
COc1cc2ncnc(Nc3cc(Br)c(O)c(Br)c3)c2cc1OC,max response,CRL-7250,-9.02% and 1.18%
same,max response,HEK293,0.846%
same,outcome,HEK293,inactive
same,max response,HaCat,-28.8%
CC(C)(OCc1nn(Cc2ccccc2)c2ccccc12)C(=O)O,max response,CRL-7250,1.06%
same,outcome,CRL-7250,inactive
same,max response,HEK293,0.564%
same,outcome,HEK293,inactive
same,max response,HaCat,3.78%
same,outcome,HaCat,inactive
COc1cc2nccc(Oc3ccc(NC(=O)Nc4ccc(F)cc4F)c(F)c3)c2cc1OC,max response,CRL-7250,-18.7%
Cc1ccccc1-n1c(Cn2nc(-c3cccc(O)c3)c3c(N)ncnc32)nc2cccc(C)c2c1=O,Potency,CRL-7250,2640 nM (active)
same,outcome,CRL-7250,inactive
same,outcome,HaCat,inactive
COc1ccc(-c2nc3ccc(C4=NNC(=O)CC4C)cc3[nH]2)cc1 (stereo unspecified),outcome,CRL-7250,inactive
same,Potency,HEK293,18.8 µM (active) and 23.1 µM (active)
COc1cc2nccc(Oc3ccc(NC(=O)Nc4cc(C)on4)c(Cl)c3)c2cc1OC,Potency,CRL-7250,14800 nM (active)
Nc1ccc(-c2ccc3ncc4ccc(=O)n(-c5cccc(C(F)(F)F)c5)c4c3c2)cn1,Potency,CRL-7250,46.1 nM (active)
same,max response,CRL-7250,-76.7%
same,Potency,HEK293,0.0132 µM (active)
same,Potency,HaCat,2.64 µM (active) and 2.91 µM (active)
CC(C)CNc1ccnc(NCc2csc(-c3ccccc3)n2)n1,Potency,CRL-7250,1300 nM (active)
same,max response,CRL-7250,-19.9%
same,Potency,HaCat,16.4 µM (active)
same,max response,HaCat,-4.23%

# Reference: PubChem BioAssay (NCATS)
